The record followed here is PubChem BioAssay (EPA / NIEHS).

Where “and” joins values, the source holds several entries; their conditions need not be identical. Identical values can stand only once. Calls of active or inactive are those of the source. How the source made its calls: active means hit-call score of the fitted dose curve at least 0.9, where 1 is the maximum; inactive means score below 0.9.

Read-out in the assay: Matrix Metallopeptidase 1 (MMP1), MMP1 (gene 4312)
In words: BSK_MyoF_MMP1: BioMAP Diversity Plus: MyoF Assay for Matrix Metallopeptidase 1 (MMP1) Biomarker Activity (AID 2284268). As to conditions: primary human lung fibroblasts. The method, then: BSK_MyoF is a cell-based, multiplexed-readout assay that uses lung fibroblasts, […], with measurements taken at 24 hours after chemical dosing in a microplate: 96-well plate.BSK_MyoF_MMP1 is an assay component measured in the BSK_MyoF assay. It measures […] antibody related to regulation of gene expression using ELISA technology.Data from the assay component BSK_MyoF_MMP1 was analyzed at the endpoint, BSK_MyoF_MMP1, in the positive analysis fitting direction relative to DMSO as the negative control and baseline of activity. Using a type of binding reporter, gain or loss-of-signal activity can be used to understand protein changes. To generalize the intended target to other relatable targets, this assay endpoint is annotated to the 'protease' intended target family, where the subfamily is 'matrix metalloproteinase'.
The levels of cell surface (or secreted, indicated by the prefix "s") biomarker endpoints were measured by ELISA. Overt cytotoxicity to cells in confluent adherent cultures (all systems other than the BT system) was assessed by measuring total protein levels using sulforhodamine B (SRB) staining in parallel cultures at the time of biomarker measurements, indicated as SRB endpoints. For proliferation assays for adherent cell types, individual cell types are cultured at sub-confluence and relative cell numbers quantified by SRB staining at time points optimized for each system (48 h: 3C and CASM3C systems; 72 h: BT and HDF3CGF systems; 96 h: SAg system). SRB was performed by staining cells with 0.1% SRB after fixation with 10% TCA and reading wells at 560 nm.Viability and proliferation of PBMC (T cells) was quantified by Alamar Blue reduction for the SAg and BT systems. For PBMC viability (referred to as PBMC Cytotoxicity within the assay endpoint names), cells were plated (75,000/well in a 96-well plate) and then chemical samples added for 1 h before addition of activators, SEB and TSST-1 (20 ng/mL final concentration each). Cells were incubated for 90 h. Then, Alamar Blue (20 uL/well) (Invitrogen, Cat DAL1100) was added for 6 h, and the plates were read with a fluorescence microplate reader at 546/580 nm (excitation/emission). For PBMC proliferation, cells were plated and activated as above but incubated for only 16 h prior to addition of Alamar Blue. Plates were read after 6 h.
Regarding `COC(=O)/C=C\C(=O)OC`, the result was inactive.
For orientation: AC50 means the concentration giving half of the maximal activity seen. Take `CCCCCCCCCCCCCCCCCC[N+](C)(C)C`: the half-maximal activity concentration (AC50) was 1.24 µM (active).
`CCCCCCCCCC/C=C/C1CC(=O)OC1=O` (stereo not given): the result was inactive.
As to `CCCCCCCCCCC1CO1` (stereo not given), the AC50 is 3.97 µM (active).
With `Sc1nc2ccccc2s1`, the outcome was inactive.
Turning to `Oc1cccc2ccccc12`, the AC50 was 12.1 µM (active).
Turning to `CN(C)CCC(c1ccc(Cl)cc1)c1ccccn1` (stereo not given), the outcome was inactive.
Same read-out and setting: under `Cc1cccnc1` stands “inactive”.
Turning to `CC(C)CC(=O)CC(C)CC(C)C` (stereo not given), the result was inactive.
As to `CN(C)c1ccc(C(c2ccccc2)c2ccc(N(C)C)cc2)cc1`, the result was inactive.
In the case of `CCCCCCC(O)CCCCCCCCCCC(=O)OC` (stereo not given), the result was inactive.
On to `OC(C(F)(F)F)(C(F)(F)F)C(O)(C(F)(F)F)C(F)(F)F`, for which the AC50 is 48.4 µM (active) and 47.9 µM (active).
Take `CC[N+](CC)(CC(=O)Nc1c(C)cccc1C)Cc1ccccc1`: the result was inactive.
Same read-out and setting: under `Cc1cc(-n2nc3ccc(Cl)cc3n2)c(O)c(C(C)(C)C)c1` stands “inactive”.
On to `O=C(C(=O)c1ccccc1)c1ccccc1`, for which the result was inactive.
